Among the test systems are DU-145 prostate; K-562 leukemia; MDA-MB-231 breast; RXF 393 renal; SF-268 CNS; SF-295 CNS; SF-539 CNS; UACC-257 melanoma; M14 melanoma; HCT-15 colon; HT29 colon; SNB-75 CNS; SNB-19 CNS; U251 CNS; PC-3 prostate; SK-MEL-5 melanoma; UACC-62 melanoma; SK-MEL-28 melanoma; LOX IMVI melanoma; MALME-3M melanoma.
What all share (assay): NCI-60 one-dose screen, 48 h (100 = growth as untreated, 0 = no growth, -100 = all killed)
Common to all, as to details: 10 µM

The panel holds about 83,000 compounds, 20% with a hit somewhere; the sample as a whole holds those more often.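 Testing used 96-well plates and a 48-hour single-concentration exposure. Example: -40 means 40% of the starting cells died.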 Unmarked numbers belong to inactive results. Active and inactive are the calls of the source. Rule for the calls: active = growth percent below 10; inactive = the rest.

On to `C#CC(C)(O)[C@@H]1C[C@H](CC(=O)O)C1(C)C` (stereo partly drawn), for which the growth in the test on DU-145 prostate is 112%; with K-562 leukemia it was 118%; with MDA-MB-231 breast, 113%; in the test with RXF 393 renal, 134%; in the test on SF-268 CNS, 105%; in the test on SF-295 CNS, 103%. The growth in the test on SF-539 CNS was 99.7%; with UACC-257 melanoma it was 105%; with M14 melanoma, 105%; in the test with HCT-15 colon, 104%; in the test on HT29 colon it was 109%; in the test with SNB-75 CNS, 96%. The growth in the test with SNB-19 CNS is 98.6%; in the test on U251 CNS it was 109%; in the test on PC-3 prostate, 105%; in the test on SK-MEL-5 melanoma, 115%; in the test with UACC-62 melanoma, 100%; in the test with SK-MEL-28 melanoma, 113%.

On to `O=C1OC(C(Cl)(Cl)Cl)OC1C(Cl)(Cl)Cl` (stereo not drawn), for which the growth in the test with DU-145 prostate is 101%; in the test on K-562 leukemia it was 91.3%; in the test on MDA-MB-231 breast, 103%; with RXF 393 renal, 116%; in the test with SF-268 CNS it was 103%; in the test on SF-295 CNS, 98%. Also, the growth in the test with SF-539 CNS is 115%; in the test on UACC-257 melanoma it was 92.5%; in the test on M14 melanoma it was 99%; in the test on HCT-15 colon it was 109%; with HT29 colon, 105%; with SNB-75 CNS, 104%. Moreover, the growth in the test with SNB-19 CNS is 102%; with U251 CNS it was 104%; in the test on PC-3 prostate it was 86.8%; in the test with SK-MEL-5 melanoma, 107%; with UACC-62 melanoma, 95.3%; in the test with LOX IMVI melanoma, 97%. Besides, the growth in the test with SK-MEL-28 melanoma is 107%.

On to `COc1ccc2c(c1)C(CC(=O)NN)CCC2` (stereo not drawn), for which the growth is 114% in the test with DU-145 prostate; 94.3% in the test with K-562 leukemia; 101% in the test on MDA-MB-231 breast; 115% with RXF 393 renal; 96.3% in the test with SF-268 CNS; 109% with SF-295 CNS. For the same compound, the growth with SF-539 CNS was 100%; in the test with UACC-257 melanoma, 90.5%; in the test with M14 melanoma, 104%; with HCT-15 colon, 104%; in the test with HT29 colon, 112%; in the test on SNB-75 CNS, 89.9%. In addition, the growth was 109% with SNB-19 CNS; 102% with U251 CNS; 100% with PC-3 prostate; 104% with SK-MEL-5 melanoma; 104% in the test on UACC-62 melanoma; 93.7% in the test on LOX IMVI melanoma. In addition, in the test with SK-MEL-28 melanoma, the growth was 113%.

For `COc1ccc2nc3cc(Cl)ccc3c(NCCCNCCO)c2c1`, the growth was 5.64% (active) in the test with DU-145 prostate; -4.13% (active) in the test on K-562 leukemia; 17.8% with MALME-3M melanoma; -53.8% (active) with MDA-MB-231 breast; -13.2% (active) in the test on SF-268 CNS; 3.49% (active) with SF-295 CNS. For the same compound, the growth is -10.2% (active) in the test on SF-539 CNS; -75.4% (active) in the test on UACC-257 melanoma; -62.8% (active) in the test with M14 melanoma; 13.6% in the test with HCT-15 colon; -66.3% (active) in the test on HT29 colon; -36.4% (active) in the test with SNB-75 CNS. Further, the growth was 4.9% (active) in the test on SNB-19 CNS; -45.2% (active) with U251 CNS; -30.6% (active) with PC-3 prostate; 14.3% with SK-MEL-5 melanoma; -64.2% (active) in the test on UACC-62 melanoma; -59.7% (active) with LOX IMVI melanoma. Moreover, the growth with SK-MEL-28 melanoma is -49% (active).

With `O=C(COc1cccc(/C=C2\CSc3ccccc3C2=O)c1)c1ccc(Cl)cc1`, the growth is 94.9% with DU-145 prostate; -76.8% (active) in the test on K-562 leukemia; -61.9% (active) with MALME-3M melanoma; 68.8% with MDA-MB-231 breast; 29.9% in the test on SF-268 CNS; -28.1% (active) in the test on SF-295 CNS. The growth is 50.6% in the test with SF-539 CNS; -47% (active) in the test with UACC-257 melanoma; -34.7% (active) in the test on M14 melanoma; -49.7% (active) in the test with HCT-15 colon; -86.3% (active) in the test on HT29 colon; 94.6% in the test on SNB-75 CNS. In addition, the growth with SNB-19 CNS is 60.8%; in the test on U251 CNS, -97.9% (active); with PC-3 prostate, -39.6% (active); in the test with SK-MEL-5 melanoma, -94.4% (active); in the test with UACC-62 melanoma, -73.9% (active); in the test on LOX IMVI melanoma, -100% (active). For the same compound, the growth with SK-MEL-28 melanoma was -81.7% (active).

Take `CN1CCN(CCCn2c(=O)c3sc4ncccc4c3n3nnc(-c4ccccc4)c23)CC1`: the growth in the test with DU-145 prostate was 31.5%; in the test with K-562 leukemia, -32.5% (active); in the test on MDA-MB-231 breast, -45.5% (active); in the test with RXF 393 renal, -68.3% (active); in the test with SF-268 CNS, -10.8% (active); with SF-295 CNS, -76.1% (active). In addition, the growth in the test on SF-539 CNS was -90.5% (active); in the test with UACC-257 melanoma, -88.8% (active); in the test with M14 melanoma, -82.7% (active); in the test on HCT-15 colon it was 7.72% (active); with HT29 colon, -54.1% (active); in the test on SNB-75 CNS, -24.7% (active). Besides, the growth is 23.3% in the test on SNB-19 CNS; -81.8% (active) with U251 CNS; 46.5% in the test with PC-3 prostate; -96.3% (active) with SK-MEL-5 melanoma; -88% (active) in the test with UACC-62 melanoma; -90.8% (active) in the test on LOX IMVI melanoma. Besides, the growth in the test with SK-MEL-28 melanoma was -92.6% (active).

Take `CCCCCCCCCCCC[n+]1c(C)cc(N)c2ccccc21`: the growth with DU-145 prostate was 24.2%; in the test on K-562 leukemia, -39.5% (active); in the test with MDA-MB-231 breast, -3.36% (active); in the test on RXF 393 renal, -27.7% (active); in the test on SF-268 CNS it was 19.6%; in the test with SF-295 CNS, -1.01% (active). Moreover, the growth was 16.5% in the test on SF-539 CNS; -17.8% (active) with UACC-257 melanoma; -33.5% (active) with M14 melanoma; 34.7% in the test on HCT-15 colon; -8.54% (active) in the test with HT29 colon; 3.98% (active) in the test with SNB-75 CNS. Besides, the growth in the test with SNB-19 CNS was 9.29% (active); with U251 CNS, 8.56% (active); in the test on PC-3 prostate, -6.19% (active); in the test with SK-MEL-5 melanoma, -96.7% (active); in the test with UACC-62 melanoma, -27.8% (active); in the test with LOX IMVI melanoma, -74.4% (active). Besides, in the test with SK-MEL-28 melanoma, the growth is 29.5%.

For `Nc1ncc(-c2cnn(C3CCNCC3)c2)cc1-c1nc2ccccc2o1`, the growth in the test on DU-145 prostate was 15.2%; in the test with K-562 leukemia it was -60% (active); with MDA-MB-231 breast it was 27.1%; with RXF 393 renal, -29.5% (active); in the test on SF-268 CNS, -0.542% (active); in the test on SF-295 CNS, 94.5%. The growth in the test on SF-539 CNS is -33.8% (active); in the test on UACC-257 melanoma, -82% (active); in the test with M14 melanoma, -88.7% (active); in the test with HCT-15 colon it was 12.4%; in the test with HT29 colon it was -4.71% (active); in the test on SNB-75 CNS, 13.2%. In addition, the growth was 35.8% in the test with SNB-19 CNS; 13.1% with U251 CNS; 26.9% in the test with SK-MEL-5 melanoma; -67.1% (active) in the test with UACC-62 melanoma; -80.6% (active) in the test with LOX IMVI melanoma; -86.8% (active) in the test on SK-MEL-28 melanoma.

In the case of `COc1ccc2c(c1)C(=O)/C(=C/c1cccc(OCC(=O)c3ccc([N+](=O)[O-])cc3)c1)CO2`, the growth in the test on DU-145 prostate is 63.4%; in the test on K-562 leukemia, -81.2% (active); in the test on MALME-3M melanoma, 30.4%; with MDA-MB-231 breast, 60.9%; with SF-268 CNS, 62.8%; in the test on SF-295 CNS, 43.3%. The growth is 27.8% in the test with SF-539 CNS; -49.4% (active) with UACC-257 melanoma; 8.08% (active) in the test with M14 melanoma; -37.6% (active) in the test with HCT-15 colon; 6.81% (active) in the test with HT29 colon; 55.5% with SNB-75 CNS. Further, the growth with SNB-19 CNS is 90.1%; in the test on U251 CNS, 22.4%; with PC-3 prostate, 22.5%; in the test with SK-MEL-5 melanoma, 15.8%; in the test on LOX IMVI melanoma, -100% (active); in the test on SK-MEL-28 melanoma, 43.9%.

The values are drawn from PubChem BioAssay (NCI).
